High-throughput results as filed in PubChem.
The list is not random: actives were taken first. Their share in the collection is about 2.9%.
MEKK2 WT-MEK5: raises or lowers MEK5 binding to wildtype human MEKK2 PB1 domain. Q9Y2U5. bead flow cytometry, Alexa488-MEK5 binding to MEKK2 WT; actives lie on both sides. binding response (% of control), % at 10 µM. actives 1.1% (n = 290,000); in the data active = binding response below about 67% or above about 130%
dFosB activator: activators of mouse delta FosB homodimer; P13346; purified delta FosB, TAMRA-CDK5 oligo fluorescence polarization; percent of positive-control signal above neutral wells; activation, % at 25 µM; actives 0.99% (n = 340,000); AID 493131;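 active = mean activation above about 17%, with every replicate also reaching it, limit read from the data, passing the limit was not always enough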
MEKK3 PB1 HTS: MEKK3-MEK5 PB1 interaction, increase or decrease. Q99759. bead-based flow cytometry, Alexa488-MEK5 binding to MEKK3; actives lie on both sides; 0 = blocked by unlabeled MEK5, 100 = vehicle. binding response (% of control), % at 10 µM. actives 1.4% (n = 290,000);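 active = binding response more than 3 SD above or below the average of its plate-row segment, actives on both sides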;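 also: Alexa488 bead fluorescence after subtracting the streptavidin-only scavenger bead signal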
Target sequence (Q99759 whole entry, looked up): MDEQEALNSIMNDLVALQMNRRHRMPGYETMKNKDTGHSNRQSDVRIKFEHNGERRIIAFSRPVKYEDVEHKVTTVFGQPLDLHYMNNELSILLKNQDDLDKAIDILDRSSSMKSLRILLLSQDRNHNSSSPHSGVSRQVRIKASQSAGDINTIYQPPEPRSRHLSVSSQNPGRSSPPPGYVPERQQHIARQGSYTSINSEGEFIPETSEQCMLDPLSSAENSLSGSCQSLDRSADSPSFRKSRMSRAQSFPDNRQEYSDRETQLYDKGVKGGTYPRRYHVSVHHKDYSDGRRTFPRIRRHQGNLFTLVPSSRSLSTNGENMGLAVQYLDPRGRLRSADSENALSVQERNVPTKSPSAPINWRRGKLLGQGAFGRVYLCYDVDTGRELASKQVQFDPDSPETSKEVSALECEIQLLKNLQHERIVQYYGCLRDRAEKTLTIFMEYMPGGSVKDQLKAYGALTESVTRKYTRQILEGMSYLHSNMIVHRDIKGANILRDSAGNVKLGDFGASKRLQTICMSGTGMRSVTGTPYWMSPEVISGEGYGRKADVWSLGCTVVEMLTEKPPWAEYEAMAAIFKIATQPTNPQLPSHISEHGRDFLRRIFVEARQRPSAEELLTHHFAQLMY
MEKK2 mut-MEK5: signal of MEK5 binding to mutant human MEKK2 PB1 domain; actives 0.35% (n = 290,000); percent response, % at 10 µM; bead flow cytometry, Alexa488-MEK5 binding to MEKK2 mutant; AID 1530; in the data active = percent response above about 24%, passing the limit was not always enough
DNA FID counter: counter-screen for HCV NS3 helicase inhibitors: DNA intercalator displacement; DNA fluorescent intercalator displacement, fluorescence; inhibition, % at 7.9 µM; actives 0.17% (n = 290,000); in the data active = inhibition above about 37%;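 also: 0% = vehicle and 100% = reference compound; higher means more ethidium bromide displaced from hairpin DNA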
MEKK2wt confirm: raises or lowers MEK5 binding to wildtype human MEKK2, retest; bead flow cytometry, Alexa488-MEK5 binding to MEKK2 WT; actives lie on both sides; actives 2.4% (n = 5,900); binding response (% of control), % at 10 µM; AID 1892; shares compounds with MEKK3 PB1 HTS; in the data active = binding response below about 16% or above about 210%; inactive = in between
MEKK2mut-MEK5: signal of MEK5 binding to mutant human MEKK2, retest; shares compounds with MEKK3 PB1 HTS; bead flow cytometry, Alexa488-MEK5 binding to MEKK2 mutant; percent response, % at 10 µM; actives 2% (n = 5,900); AID 1893; in the data active = percent response mostly above about 71%, no sharp cut-off; inactive = mostly below about 38%;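 also: higher means compound restores mutant binding toward wildtype level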
MEKK3-MEK5 inh: confirmation of inhibitors of MEK5 binding to human MEKK3; shares compounds with MEKK3 PB1 HTS; bead flow cytometry, Alexa488-MEK5 binding to MEKK3; active compounds read low; binding response (% of control), % at 10 µM; actives 1.8% (n = 5,900);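 active = binding response below 72% of control, or above a set upper limit, though filed actives all read lower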;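 also: 100% = DMSO only wells and 0% = binding blocked by excess unlabeled MEK5; lower values mean stronger disruption of MEK5 binding to MEKK3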
Active calls of the source: *; . = not tested or not shown; [ ] = remark or other dose.

SMILES | MEKK2 WT-MEK5 | dFosB activator | MEKK3 PB1 HTS | MEKK2 mut-MEK5 | DNA FID counter | MEKK2wt confirm | MEKK2mut-MEK5 | MEKK3-MEK5 inh
CCOc1cc(CNCCSc2nnnn2C)cc(Br)c1OCc1ccc(F)cc1 | 131 | 3 | 97 | 33 | 26 | . | . | .
COc1ccc(-c2n[nH]c(C)c2-c2cscn2)c(O)c1 | 130 | -4 | 133* | 29 | -7 | 101 | -12 | 98
O=C(CN1CCN(S(=O)(=O)c2ccc(Br)cc2)CC1)N/N=C/c1ccco1 | 108 | -6 | 162* | 1 | -23 | 103 | 5 | 100
Cc1cc(S(=O)(=O)NCC(C)C)ccc1OCC(=O)NCC1CCCO1 (configuration not stated) | 101 | 2 | 104 | 0 | -13 | . | . | .
Cc1ccc(NC(=O)CN(C)C(=O)CN2C(=O)NC(C)(c3ccccc3)C2=O)cc1 (configuration not stated) | 91 | -6 | 79*[inhibitor] | -5 | -18 | 101 | 3 | 101
CCOc1ccc2nc(N(CCN(CC)CC)C(=O)c3ccc([N+](=O)[O-])cc3)sc2c1 | 90 | -7 | 74 | -9 | 17 | . | . | .
CC(=O)c1cccc(N/C=C\C(=O)c2ccc(C)cc2)c1 | 105 | -3 | 135* | 0 | -10 | 105 | 8 | 108
COc1cccc(OC)c1-c1nn2c(-c3cc(-c4ccccc4)n[nH]3)nnc2s1 | 80 | -14 | 78*[inhibitor] | -12 | 3 | 32 | -26 | 48*
CCN(CC)S(=O)(=O)c1cc(NS(=O)(=O)c2cccs2)ccc1C | . | 1 | . | . | . | . | . | .
CCN(CC)C(=O)CSc1nnc(NC(=O)CCc2ccccc2)s1 | 115 | -8 | 156* | 2 | -7 | 143 | 17 | 106
O=C(/C=C/c1ccc(Cl)c([N+](=O)[O-])c1)Nc1cccc(NC(=O)c2ccco2)c1 | 112 | -3 | 143* | 0 | 4 | 107 | 1 | 103
COc1ccc(C)cc1Nc1n[n+](-c2ccccc2)c(-c2cc(OC)c(OC)cc2Br)s1 | 134* | -3 | 103 | 26* | -33 | 154 | 40 | 109
CC(C)CN1CCN(Cc2cn(C)c3ccccc23)CC1CCO (configuration not stated) | 108 | -11 | 104 | 9 | 3 | . | . | .
O=C(O)CC1(CC(=O)NCc2ccc(C(F)(F)F)cc2)CCCCC1 | 125 | -5 | 128* | 23 | -12 | 100 | -4 | 101
CC1CCCCN1C(=O)C(=O)c1cn(CC(=O)N2CCCC2)c2ccccc12 (configuration not stated) | -3.0*[inhibitor] | -8 | 1.0*[inhibitor] | -15 | -26 | 103 | 2 | 103
NC(=NCc1ccco1)NC(=O)c1ccccc1 | 114 | 1 | 110 | 3 | 0 | . | . | .
O=Cc1cnc(N2CCN(c3ccccc3)CC2)s1 | 105 | -5 | 101 | 5 | -7 | . | . | .
COc1ccc2oc(C(=O)OCC(=O)Nc3ccc(OC)c(S(N)(=O)=O)c3)c(C)c2c1 | . | -12 | . | . | . | . | . | .
C/C=C(\C)C(=O)NCCN1C2=NC[C@@H](Cc3ccccc3)N2C[C@@H]1Cc1ccc(OC)cc1 | 133 | 5 | 91 | 6 | . | . | . | .
C[C@H](NC(=O)CCC1CCC(=O)N1)c1ccccc1 (some centres not stated) | 104 | 7 | 98 | 2 | . | . | . | .
CCOc1ccc(S(=O)(=O)N2CCN(C(=O)c3ccc(Cl)c(S(=O)(=O)N4CCOCC4)c3)CC2)cc1 | . | -4 | . | . | . | . | . | .
COc1cc(NC(=O)c2cccc(Cl)c2)ccc1NC(=O)c1cccs1 | 116 | -8 | 133* | 0 | -4 | 102 | -30 | 94
CC(=O)Oc1ccc(C(=O)Nc2cccc(C(=O)NC(C)(C)C)c2)cc1 | 97 | -4 | 108 | -2 | -14 | . | . | .
CC(C)C12NC(=O)NC(=O)N1CCS2 (configuration not stated) | . | -4 | . | . | . | . | . | .
COc1ccc(NC(=O)CC(C(=O)O)C(C)c2ccccc2)cc1 (configuration not stated) | 160* | 3 | 108 | 29* | -12 | 103 | -3 | 101
SMILES | MEKK2 WT-MEK5 | dFosB activator | MEKK3 PB1 HTS | MEKK2 mut-MEK5 | DNA FID counter | MEKK2wt confirm | MEKK2mut-MEK5 | MEKK3-MEK5 inh
Cc1ccc(C(=O)NCCc2ccc(S(=O)(=O)N3CCCC3)cc2)cc1 | 98 | -1 | 100 | 0 | -12 | . | . | .
O=S(=O)(Nc1ccc2c(c1)nc1n2CCN(Cc2ccccc2)C1)c1ccc(F)cc1 | 94 | -1 | 102 | 3 | -21 | . | . | .
CC(C)CCn1c(Br)nc2c1c(=O)n(CC(N)=O)c(=O)n2C | 2.0*[inhibitor] | -9 | 2.0*[inhibitor] | -15 | 0 | 99 | -3 | 99
CC(C)CC(=O)N=C1SC2CS(=O)(=O)CC2N1Cc1ccccc1 (configuration not stated) | 114 | 9 | 195* | 1 | -4 | 97 | -8 | 98
CCOC(=O)c1cnc2c(cnn2C)c1NCCCn1ccnc1 | 91 | -18 | 96 | -3 | 3 | . | . | .
COc1ccc(NC(=O)CSc2nc(C3CC3)nc3ccccc23)c(OC)c1 | 98 | 12 | 100 | 2 | -35 | . | . | .
CCc1cccc(CC)c1NC(=O)COC(=O)c1ccc(F)c(S(=O)(=O)N(CC)CC)c1 | 109 | 0 | 135* | 1 | -5 | 102 | 9 | 97
CNC(=S)Nc1ccc(OC)c(OC)c1 | 3.0*[inhibitor] | -2 | 2.0*[inhibitor] | -21 | 4 | 100 | 3 | 104
CCN(C(=O)COC(=O)Cc1ccc(F)cc1)c1c(N)n(Cc2ccccc2)c(=O)[nH]c1=O | . | -8 | . | . | . | . | . | .
O=C(N/N=C/c1ccncc1)c1cnccn1 | 108 | 0 | 105 | 6 | -2 | . | . | .
Cn1nc(-c2ccccc2)cc1NC(=O)CCCC(=O)O | 100 | -3 | 94 | -7 | 3 | . | . | .
Cc1ccccc1OCCNc1cc(N2CCNCC2)ccc1[N+](=O)[O-] | 162* | . | 110 | 35 | 26 | 167 | 34 | 104
CCC(C)NC(=O)/C=C1\Sc2ccccc2NC1=O (configuration not stated) | 109 | -12 | 135* | 2 | -10 | 102 | -3 | 100
CSc1nnc(-c2nnc(SC)n2-c2ccccc2)n1-c1ccccc1 | 35*[inhibitor] | -3 | 22*[inhibitor] | -33 | -19 | 96 | 0 | 101
O=C(Nc1ccc2c(c1)OCO2)N1CCC(CO)(CC2CCCCO2)CC1 (configuration not stated) | 106 | 1 | 99 | 1 | -10 | . | . | .
Cc1csc(SCC(=O)NCCc2ccc(Cl)cc2Cl)n1 | 95 | -8 | 69*[inhibitor] | -1 | -21 | 100 | 2 | 101
